We go through 40 compounds from PubChem BioAssay (NCI).

Structures are written as SMILES. About 83,000 compounds went through this panel and 20% of them were active in at least one assay; those are over-represented in the sample as a whole.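 In brief: 96-well plates, 48 h treatment, single concentration, percent growth endpoint.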 Values without a mark were called inactive. Active and inactive are the calls of the source. The calls were made as follows: active = growth percent below 10; inactive = the rest.

For this assay, the system named is HL-60(TB) leukemia. Put plainly: NCI-60 one-dose screen, 48 h (100 = growth as untreated, 0 = no growth, -100 = all killed). Conditions: 10 µM unless noted.
In the case of `C[C@]12CC[C@H]3[C@@H](CC=C4C[C@@H](O)CC[C@@]43C)[C@@H]1CC[C@@H]2C(=O)C/C=N/O`, the growth is 78.9%.

Turning to `Cc1nnc(Nc2ccc(NC(=O)Nc3ccc(Cl)cc3)cc2)c2ccccc12`, the growth is -34.8% (active).

In the case of `C[C@]12CC[C@@H]3c4cc(OC(F)F)c(OS(N)(=O)=O)cc4CC[C@H]3[C@@H]1CC[C@@H]2O`, the growth was 1.17% (active).

For `C/C=C(\C)C(=O)N[C@H]1CC[C@]2(C)C3CC[C@@]4(C)C(CC[C@@H]4C(C)N(C)C)C3CCC2[C@H]1OC(C)=O` (stereo not given in full), the growth was 18.2%.

For the compound `NC[C@@H]1O[C@H](O[C@@H]2[C@@H](CO)OC(O[C@@H]3[C@@H](O)[C@H](N)C[C@H](N)[C@H]3OC3O[C@H](CN)[C@@H](O)[C@H](O)[C@H]3N)[C@@H]2O)[C@H](N)[C@@H](O)[C@@H]1O` (stereo not given in full), the growth is 94.7%.

Consider `COC1CC(C)C(OC)c2cc(O)cc(c2O)NC(=O)/C(C)=C/C=C\C(C)C(OC(N)=O)/C(C)=C\C(C)C1OC` (stereo not given), for which the growth is -51.6% (active).

Regarding `COCCn1cc(-c2csc(-c3c[nH]c4ccc(Br)cc34)n2)c2cccnc21`, the growth was 20.5%.

Turning to `[N-]=[N+]=NCC1OC(n2cnc3c(NC(=O)Nc4ccccc4)ncnc32)C2OC(=O)CC12` (stereo not given), the growth is 87.3%.

`O=C1C2=C(C(=O)c3c(O)ccc(O)c31)N(c1cccnc1)Cc1ccccc1O2`: the growth was -23.5% (active).

As for `N#Cc1c(N2CCOCC2)nc(=S)[nH]c1-c1ccccc1`, the growth was 70.2%.

Turning to `CCN(CC)CCCNc1c2ccc(Cl)cc2nc2ccc(OC)cc12`, the growth is -50.3% (active).

For the compound `O=C1Nc2ccccc2C12CC(c1ccc(Cl)cc1)=NN2` (stereo not given), the growth was 99.1%.

In the case of `COc1ccc(CN2c3ccccc3Oc3ccccc32)cc1F`, the growth is 54.1%.

For the compound `CC(=O)CC(=O)SC1=NCCS1`, the growth was 107%.

Take `NNC(=O)c1ccc(-n2nc(-c3ccccc3)c3ccccc32)cc1`: the growth is 93%.

In the case of `Cc1nc2ccc(C(=O)NCc3cc(C(=O)O)c(C)o3)cc2nc1C`, the growth was 103%.

For the compound `CC(C)n1c2ccc(Br)cc2c2c3c(c4c5ccccc5ccc4c21)C(=O)NC3=O`, the growth was 100%.

Regarding `NS(=O)(=O)c1ccc(N2N=C(c3ccc(-c4ccccc4)cc3)CC2c2ccc(Cl)cc2)cc1` (stereo not given), the growth was 86.5%.

`CC1(C)N=C(N)N=C(N)N1c1cccc(CCc2ccccc2)c1`: the growth is 32.4%.

Regarding `N=c1c2c(=O)n3c(nc2nc2sc4ccc(Cl)cc4n12)-c1ccccc1Sc1ccccc1-3`, the growth is 4.46% (active).

For `Oc1ccc(C(c2ccc(O)cc2)C(Cl)(Cl)Cl)cc1`, the growth was 68.1%.

Take `COc1cc2c(=O)[nH]c3cc([N+](=O)[O-])ccc3c2cc1[N+](=O)[O-]`: the growth is 71.1%.

As to `Cc1cc(C)c(S(=O)O)c(C)c1`, the growth was 102%.

As to `Clc1ccc2nc3nc4ccc[nH]c4cc3c2c1`, the growth is 88.2%.

For the compound `O=C1C=C(Cl)C(=O)c2ccccc21`, the growth is 57.3%.

In the case of `Cc1ccc(C)n1-c1ccsc1C(=O)NNC(=O)C(Cl)Cl`, the growth was 106%.

Consider `COc1ccc(OC)c(CCn2cncc2-c2c[nH]c3cc(Br)ccc23)c1`, for which the growth is -9.46% (active).

`COc1ccc(/C(C#N)=C/c2nc3c(N4CCOCC4)nc(Cl)nc3n2C)cc1OC`: the growth was -28% (active).

Take `Cc1c(O)c(=O)ccn1-c1nc2ccccc2s1`: the growth was 98.3%.

For the compound `O=C1CCC(=O)CC1`, the growth was 97.7%.

Regarding `OCCc1ccc(Cl)cc1`, the growth was 104%.

Turning to `O=C(CSc1ncc(-c2ccccc2)n1-c1ccccc1)Nc1ccc(-c2nc3ccccc3s2)cc1`, the growth is 100%.

On to `CS(=O)(=O)Nc1cccc(-c2ccc3ncnc(Nc4ccc(F)c(Cl)c4)c3c2)c1`, for which the growth was 24.8%.

For the compound `COc1ccc2nc(-c3ccc(Cl)cc3)cc(C(=O)N3N=C(c4ccc(N)cc4)CC3c3ccccc3)c2c1` (stereo not given), the growth is -1.6% (active).

Regarding `COc1ccc2nc3cc(Cl)ccc3c(NCCNCC(O)CO)c2c1` (stereo not given), the growth was 15.6%.

With `CC(C)(C)c1cc(C(=O)Nc2ccccc2C(=O)NCCN)cc(C(C)(C)C)c1`, the growth was -51.8% (active).

As to `Nc1nccc2c1ccn2-c1cccc(NC(=O)c2ccc(N3CCOCC3)c(C(F)(F)F)c2)c1`, the growth was -3.75% (active).

For `O=C(NCCCO)c1cc(Cl)ccc1O`, the growth was -13.5% (active).

As to `C=CCCCC(=O)CCC(=O)OCC1O[C@@H](O[C@@H]2C(O)[C@@H](OC(C)=O)C(C)O[C@H]2O[C@H](CC=C)CCCCC)C(O)[C@@H](OC(=O)/C(C)=C/C)[C@@H]1OC(=O)/C=C/c1ccccc1` (stereo not given in full), the growth is 8.45% (active).

`Brc1cccc(-c2cc(-c3ccc4nccnc4c3)[nH]n2)c1`: the growth was 14.9% [25 µM].
